Compound activity: PubChem, National Center for Advancing Translational Sciences (NCATS)
GLP1R ag – GLP-1 receptor (human) agonism; HEK293 GLP-1R CRE-luciferase, luminescence, 4-6 h; cells express a hypersensitive GLP-1R form; Potency, µM (top dose mostly 45.6 µM), most hits filed as activators; hit rate 0.007% among 380,000; AID 624172
Target sequence (P43220 whole entry, looked up): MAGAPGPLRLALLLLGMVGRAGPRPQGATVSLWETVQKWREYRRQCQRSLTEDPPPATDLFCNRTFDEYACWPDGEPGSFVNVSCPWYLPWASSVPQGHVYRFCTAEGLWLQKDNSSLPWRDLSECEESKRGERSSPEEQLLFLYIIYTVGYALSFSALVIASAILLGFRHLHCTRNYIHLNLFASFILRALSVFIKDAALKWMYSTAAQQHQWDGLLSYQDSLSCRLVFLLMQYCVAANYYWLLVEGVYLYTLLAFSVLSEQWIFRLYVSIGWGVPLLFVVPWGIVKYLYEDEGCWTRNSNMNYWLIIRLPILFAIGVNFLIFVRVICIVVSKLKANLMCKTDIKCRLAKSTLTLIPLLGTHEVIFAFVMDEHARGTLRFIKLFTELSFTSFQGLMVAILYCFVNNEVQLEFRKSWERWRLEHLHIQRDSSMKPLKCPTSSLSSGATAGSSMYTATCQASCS
a7 integrin act – activators of alpha7 integrin expression for muscular dystrophy | hit rate 0.064% among 350,000 | alpha7betagal myoblasts, beta-gal FDG fluorescence, 48 h | AID 624291 | Potency, µM (doses to about 38.3 µM), actives largely listed as activators; also: nearly all actives have a fitted effect of over 60% in size
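Alpha7betagal+/- myoblasts (passage 13) were plated 16-24 hr, then exposed to compounds (1:260 dilution of DMSO stock) for 48 hours at 37C. After MPER lysis, β-galactosidase reporter activity was read as FDG fluorescence (ex 480/em 540) after 30 minutes.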
BRCA1 expr up – increases BRCA1 expression | MCF7-BRCA1-FFLuc reporter, luminescence, 48 h; response scale: scaled: vehicle 0%, 10 µM genistein 100% | Potency, µM (top dose mostly 46.1 µM), actives largely listed as activators | hit rate 1.1% among 380,000 | AID 624202; also: nearly all actives have a fitted effect of over 80% in size
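Luminescence from a BRCA1-driven firefly luciferase in MCF7 cells was the read-out, taken 15 min after substrate addition following 48 h compound exposure at 37 °C. Data were normalized to a 10 microM genistein control and DMSO vehicle.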
GLP-1R inv ag – inverse agonists of human GLP-1 receptor | HEK293 GLP-1R CRE-luciferase, luminescence, 24 h; GLP-1R form is constitutively active | Potency, µM (top dose mostly 38.3 µM), hits mostly inhibitors | P43220 | hit rate 1.6% among 410,000 | AID 624417; also: nearly all actives have a fitted effect of over 55% in size
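Using stably transfected HEK293 (constitutively active GLP-1R, cAMP-luciferase reporter), compounds were incubated 24 hr and luciferase measured by luminescence.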
GLP1R cytotox – cytotoxicity in counter-screen for GLP-1R inverse agonists. hit rate 0.13% among 410,000. Potency, µM (doses to about 38.3 µM), hits mostly inhibitors. AID 624418. HEK293 cAMP-luciferase reporter cells, luminescence, 24 h;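 also: loss of luciferase light is scored as toxicity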
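Seeding density was 200 cells/uL; after overnight-length (12 h) culture, 23 nL compounds went on for 24 h at 37 °C. Readout used a luciferase detection reagent, luminescence taken after 12 min at room temperature.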
Numbers stand for hits; i = inactive; ? = inconclusive; nt = not tested or not shown; [ ] = dose if it differs, or a comment. In the library only some 2.7% were active in any assay of this set; here they are far more common. Calls follow the shape of the dose curve; as a rule, active = well fitted curve in the direction sought with a large enough effect; inconclusive = small, poorly fitted or top-dose-only effect, or another doubt; inactive = no such curve, though single readings can be large; an effect the other way counts as inactive or inconclusive.

SMILES | GLP1R ag | a7 integrin act | BRCA1 expr up | GLP-1R inv ag | GLP1R cytotox
CCCN1/C(=C2/SC(=S)N(CC)C2=O)C=Cc2ccccc21 | i | i | i | ? | ?
NC1C(N)C(N)C1N (stereo not given) | nt | nt | i | nt | nt
O=c1/c(=C/c2ccc([N+](=O)[O-])cc2)sc2n1CCCN=2 | i | i | 3.5µM | i | i
Clc1ccc2[nH]c3c(c2c1)CNCC3 | i | i | i | 10µM | i
COc1ccccc1-c1nnc(-c2ccc(C)cc2)o1 | i | i | i | i | i
CCN(CC)c1nc(NC2CCN(C)CC2)c2cc(OC)c(OC)cc2n1 | nt | nt | i | nt | nt
O=c1c(-c2ccc3c(c2)OCCO3)coc2cc(OC3OC(CO)C(O)C(O)C3O)ccc12 (stereo not given) | i | ? | ? | i | i
OC(c1ccc(F)cc1)c1ncc(-c2ccc(Oc3ccccc3)cc2)[nH]1 (stereo not given) | i | nt | i | 10µM | i
O=C(Nc1cc2ccc(O)cc2oc1=O)c1ccc(F)cc1 | nt | nt | nt | i | i
CCOC(=O)c1ccc(CN(Cc2ccccc2C)S(=O)(=O)c2ccc(C(C)(C)C)cc2)cc1 | nt | nt | nt | i | i
Cc1ccc2c(c1)N(C(=O)Nc1cccc3c1CCCC3)CC(C)O2 (stereo not given) | nt | nt | nt | 10µM | i
CCC1CN(C(=O)Nc2cccc3c2CCCC3)c2cc(C)ccc2O1 (stereo not given) | nt | nt | nt | ? | i
Cc1ccc(-c2ccc(CCC(=O)O)n2-c2cccc(O)c2)cc1 | i | i | i | i | i
Cc1cccc(C(=O)Oc2c(Sc3ccccc3)c(C)nn2C(C)(C)C)c1 | nt | nt | nt | i | i
CCOc1ccc(NC(=O)CC2C(=O)N(c3ccccc3)C(=O)N2CCc2ccc(OC)cc2)cc1 (stereo not given) | nt | nt | nt | ? | i
O=C(NCC1(c2ccccc2)CCCC1)c1ccccc1Br | i | i | i | 10µM | i
CC(C)(C)S(=O)(=O)N1C[C@H]2CC/C=C\C/C=C\2[C@@H]1CCO | i | i | i | 2.8µM | i
Cc1ccc2c(Sc3ccc(Cl)cc3)c(C(=O)N3CCC(C)CC3)[nH]c2c1 | nt | nt | nt | 10µM | i
CCOc1ccccc1NC(=O)CCNS(=O)(=O)c1ccc2c(c1)CCN2C(=O)C1CC1 | i | nt | i | i | i
COc1cccc(-c2ccc(-c3noc(-c4ccccc4F)n3)c(OC)n2)c1 | i | i | 10µM | i | i
O=C(N/N=C/c1ccc(Br)cc1)c1ccc(Br)o1 | i | i | 7.9µM | i | i
Cc1ccc(N(CCC(=O)O)S(=O)(=O)c2ccccc2)cc1 | i | i | i | i | i
Clc1ccc(-n2nnnc2SCc2cn3ccccc3n2)cc1 | i | i | i | i | i
Cc1ccc(CNC(=O)CSCc2ccccc2C)cc1 | nt | nt | nt | i | i
CCOC(=O)c1noc2nc(C)n(CC(=O)NC(C)CC)c(=O)c12 (stereo not given) | nt | nt | nt | i | i
SMILES | GLP1R ag | a7 integrin act | BRCA1 expr up | GLP-1R inv ag | GLP1R cytotox
Cn1c(=O)n(C)c2cc(CNCc3ccccc3Cl)ccc21 | nt | nt | nt | i | i
O=C(Nc1ccc2c(c1)C(=O)c1ccccc1-2)c1ccccc1 | i | i | 2.8µM | i | i
COc1cccc(-c2ncc3ccccc3c2COC(=O)c2ccc(F)cc2)c1 | i | i | i | 11µM | i
CN(Cc1cccs1)C(=O)c1ccc(S(=O)(=O)N2CCCCC2)cc1 | i | i | i | i | i
CCOC(=O)c1ccccc1NC(=O)N1CCCn2nc(C)cc21 | nt | nt | nt | i | i
O=C(Nc1ccc(Cl)cc1Cl)C1=Cc2ccccc2OC1 | i | ? | 10µM | i | i
COCCNC(=O)c1cc2sc3ccccc3c2s1 | i | i | i | i | i
CN(C)CCCn1c(SCC(=O)Nc2nc(-c3cccc(Br)c3)cs2)nc2ccccc2c1=O | i | i | i | 11.2µM | ?
Clc1ccccc1Cn1nc(-c2ccccc2)nc1-c1ccccc1 | i | i | i | ? | i
CCCCOP(=O)(OCCCC)C(Nc1ccccc1)c1ccc2c(c1)OCO2 (stereo not given) | i | i | i | 7.94µM | i
CCN(CC)CCNC(=S)NC(=O)c1cn(-c2ccccc2)nc1-c1ccc(OC)cc1 | i | i | i | 5µM | ?
COc1ccc(-c2coc3cc(O[C@@H]4O[C@H](CO)[C@@H](O)[C@H](O)[C@H]4O)ccc3c2=O)cc1 | i | i | 2.8µM | i | i
CC(=O)NC(=S)Nc1sc2c(c1C(N)=O)CCC(C)C2 (stereo not given) | i | i | 4.5µM | i | i
O=C(O)c1ccc2oc(SCC(=O)N3CCCCC3)nc2c1 | i | i | 7.1µM | i | i
CNCCC=C1c2ccccc2C=Cc2ccccc21 | i | nt | i | 5µM | i
COc1cc(NC(=O)c2ccc(S(=O)(=O)N(C)c3ccccc3)cc2)cc(OC)c1 | i | nt | i | 10µM | i
CN(C(=O)c1cc(-c2ccc3c(c2)OCO3)on1)c1ccccc1 | i | i | 2.8µM | i | ?
CC(C)C(O)(c1ccccc1)C(CN1CCOCC1)c1ccccc1 (stereo not given) | i | i | i | ? | i
Clc1cc(Br)ccc1OCCN1CCOCC1 | i | i | i | i | i
CCC(=O)Nc1ccc2c(c1)ncn2-c1ccc(OC)cc1 | i | i | i | i | i
CCC1([N+](=O)[O-])COC(C=Cc2ccccc2)OC1 (stereo not given) | i | i | ? | ? | i
CCSc1nc(C)cc(C)c1S(=O)(=O)c1ccccc1C | i | i | i | 8.9µM | i
CN(Cc1ccc(C(F)(F)F)cc1)C(=O)c1ccc(Oc2ccccc2)cc1 | i | i | i | 10µM | i
O=C(c1ccco1)N1CCN(c2ccc(N3CCCCC3)nn2)CC1 | i | i | 10µM | i | i
CCc1ccc(NC(=O)CSc2nnc(-c3nonc3NC(C)=O)n2-c2ccccc2)cc1 | nt | nt | nt | ? | i
COc1ccccc1N=c1oc2cc(O)ccc2cc1C(N)=O | i | i | 10µM | i | i
Cc1ccc(Cl)cc1N1CCN(C(=O)Cn2nc(C)n3c(cc4sccc43)c2=O)CC1 | nt | nt | nt | i | i
COc1cccc(-c2nnc(SCC(=O)N3CCOCC3)o2)c1 | i | i | 13µM | i | i
